Assay results as given in PubChem BioAssay AID1159580 (chemical genetic matrix, 2015).
Values joined by “and” are separate entries in the source; they are usually repeats but may differ in a detail not shown here. Equal values may be shown once. Screen size: about 5,500 compounds; about 2,000 (36%) were called active. Roughly 18% stayed inconclusive and do not appear here. No stated cut-off is given here; in the data, active means normalized growth mostly below about 0.91 (no sharp cut-off); inconclusive means no clear call, values can overlap the other calls; inactive means mostly above about 0.92. This is one part of the list.

Test: chemical genetic growth profiling, strain panel (AID 1159580);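 further: tested at 20 µM; growth read once vehicle control cultures reached saturation at 30 °C; 1 = growth at the plate median or of vehicle wells; lower values mean less growth of the strain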
Details: S. cerevisiae deletion strains, growth OD

Measured: normalized growth

COc1ccc2c(c1)OCC(Cc1ccc(OC)c(OC(C)=O)c1)C2=O (configuration not stated)
inactive: locus YAL013W, strain DEP1, hits give low values 0.979 | locus YAL021C, strain ccr4, hits give low values 0.974 | locus YAL026C, strain drs2, hits give low values 0.967 | locus YAL030W, strain snc1, hits give low values 0.973 | locus YBL061C, strain skt5, hits give low values 0.967 | locus YBR009C, strain hhf1, hits give low values 0.983 | locus YBR021W, strain FUR4, hits give low values 0.883 | locus YBR023C, strain chs3, hits give low values 0.965 | locus YBR171W, strain sec66, hits give low values 0.962 | locus YBR229C, strain ROT2, hits give low values 0.996 | locus YBR231C, strain swc5, hits give low values 0.969 | locus YBR279W, strain paf1, hits give low values 0.973 | locus YCL011C, strain gbp2, hits give low values 0.985 | locus YCL016C, strain dcc1, hits give low values 0.985 | locus YCL029C, strain bik1, hits give low values 1.01 | locus YCL061C, strain MRC1, hits give low values 0.976 | locus YCL069W, strain vba3, hits give low values 0.982 | locus YCR088W, strain abp1, hits give low values 0.984 | locus YDL005C, strain med2, hits give low values 0.963 | locus YDL035C, strain GPR1, hits give low values 0.99 | locus YDL040C, strain nat1, hits give low values 0.96 | locus YDL074C, strain BRE1, hits give low values 1.01 | locus YDL101C, strain DUN1, hits give low values 0.988 | locus YDL134C, strain PPH21, hits give low values 0.952 | locus YDL185W, strain tfp1, hits give low values 1.02 | locus YDL192W, strain arf1, hits give low values 1 | locus YDR001C, strain nth1, hits give low values 0.982 | locus YDR069C, strain doa4, hits give low values 0.958 | locus YDR101C, strain arx1, hits give low values 0.996 | locus YDR137W, strain rgp1, hits give low values 0.959 | locus YDR150W, strain NUM1, hits give low values 0.982 | locus YDR159W, strain sac3, hits give low values 0.975 | locus YDR162C, strain NBP2, hits give low values 0.957 | locus YDR195W, strain ref2 1.04 | locus YDR297W, strain sur2, hits give low values 0.978 | locus YDR318W, strain mcm21, hits give low values 0.992 | locus YDR334W, strain swr1, hits give low values 0.973 | locus YDR335W, strain msn5, hits give low values 0.984 | locus YDR388W, hits give low values 0.998 | locus YDR392W, strain spt3, hits give low values 0.781 | locus YDR502C, strain sam2, hits give low values 0.992 | locus YEL003W, strain gim4, hits give low values 0.992 | locus YEL037C, strain rad23, hits give low values 0.978 | locus YEL061C, strain CIN8 (second series), hits give low values 0.984 | locus YEL061C, strain CIN8, hits give low values 0.993 | locus YER015W, strain faa2, hits give low values 0.98 | locus YER016W, strain bim1, hits give low values 0.977 | locus YER110C, hits give low values 1.02 | locus YER111C, strain swi4, hits give low values 0.972 | locus YER155C, strain BEM2 (second series), hits give low values 0.952 | locus YER155C, strain BEM2, hits give low values 0.981 | locus YER167W, strain BCK2, hits give low values 0.993 | locus YFR010W, strain ubp6, hits give low values 0.969 | locus YGL078C, strain dbp3, hits give low values 1 | locus YGL086W, strain mad1, hits give low values 1.01 | locus YGL167C, strain pmr1, hits give low values 0.957 | locus YGL173C, strain kem1, hits give low values 0.954 | locus YGL227W, strain vid30, hits give low values 0.979 | locus YGL240W, strain doc1, hits give low values 0.99 | locus YGL248W, strain PDE1, hits give low values 0.99 | locus YGL253W, strain hxk2, hits give low values 0.93 | locus YGR078C, strain PAC10, hits give low values 0.977 | locus YGR135W, strain pre9, hits give low values 1 | locus YGR252W, strain gcn5, hits give low values 1.01 | locus YHR013C, strain ard1, hits give low values 0.95 | locus YHR027C, strain rpn1, hits give low values 0.995 | locus YHR030C, strain SLT2, hits give low values 1 and 1.05 | locus YHR079C, strain IRE1 (second series), hits give low values 0.987 | locus YHR079C, strain IRE1, hits give low values 1.01 | locus YHR094C, strain hxt1, hits give low values 0.992 | locus YHR129C, strain ARP1, hits give low values 0.998 | locus YHR142W, strain chs7, hits give low values 0.965 | locus YHR200W, strain rpn10, hits give low values 1.01 | locus YIL066C, strain RNR3, hits give low values 0.982 | locus YIL073C, strain SPO22, hits give low values 0.996 | locus YIL125W, strain kgd1, hits give low values 1 | locus YIR030C, strain dcg1, hits give low values 0.987 | locus YJL092W, strain hpr5, hits give low values 0.98 | locus YJL095W, strain BCK1 (second series), hits give low values 0.973 | locus YJL095W, strain BCK1, hits give low values 0.991 and 1.05 | locus YJL115W, strain asf1, hits give low values 0.983 | locus YJL129C, strain trk1, hits give low values 0.945 | locus YJL134W, strain LCB3, hits give low values 1 | locus YJL154C, strain vps35, hits give low values 0.98 | locus YJL164C, strain tpk1, hits give low values 0.97 | locus YJL166W, strain qcr8, hits give low values 0.961 | locus YJL168C, strain set2, hits give low values 0.99 | locus YJL187C, strain SWE1 (second series), hits give low values 0.991 | locus YJL187C, strain SWE1, hits give low values 0.978 | locus YJR043C, strain POL32, hits give low values 1.01 | locus YJR066W, strain TOR1, hits give low values 1 | locus YJR075W, strain HOC1, hits give low values 0.983 | locus YKL009W, strain mrt4, hits give low values 0.993 | locus YKL068W, hits give low values 0.984 | locus YKL085W, strain MDH1 (second series), hits give low values 0.982 | locus YKL085W, strain MDH1, hits give low values 0.982 | locus YKL160W, strain elf1, hits give low values 0.98 | locus YKL190W, strain CNB1, hits give low values 0.974 | locus YKR001C, strain vps1, hits give low values 1.01 | locus YKR026C, strain gcn3, hits give low values 0.971 | locus YKR091W, strain srl3, hits give low values 0.974 | locus YLL001W, strain dnm1, hits give low values 0.979 | locus YLL026W, hits give low values 0.976 | locus YLL041C, strain sdh2, hits give low values 0.987 | locus YLR027C, strain aat2, hits give low values 0.97 | locus YLR039C, strain RIC1, hits give low values 1.04 | locus YLR058C, strain SHM2, hits give low values 0.995 | locus YLR102C, strain apc9, hits give low values 1 | locus YLR113W, strain HOG1, hits give low values 0.95 | locus YLR221C, strain rsa3, hits give low values 0.943 | locus YLR258W, strain gsy2, hits give low values 0.963 | locus YLR262C, strain YPT6 (second series), hits give low values 0.965 | locus YLR262C, strain YPT6, hits give low values 1 | locus YLR268W, strain sec22, hits give low values 0.992 | locus YLR320W, strain mms22, hits give low values 0.933 | locus YLR330W, strain CHS5, hits give low values 0.997 | locus YLR342W, strain FKS1 (second series), hits give low values 0.993 | locus YLR342W, strain FKS1, hits give low values 0.948 | locus YLR357W, strain rsc2, hits give low values 0.974 | locus YLR370C, strain arc18, hits give low values 0.981 | locus YLR371W, strain rom2, hits give low values 1.01 | locus YLR384C, strain iki3, hits give low values 0.975 | locus YLR418C, strain cdc73, hits give low values 0.995 | locus YML016C, strain PPZ1, hits give low values 1 | locus YML032C, strain rad52, hits give low values 1 | locus YML120C, strain ndi1, hits give low values 0.982 | locus YML124C, strain tub3, hits give low values 0.995 | locus YMR058W, strain fet3, hits give low values 0.965 | locus YMR078C, strain ctf18, hits give low values 1 | locus YMR125W, strain sto1, hits give low values 0.985 | locus YMR129W, hits give low values 0.975 | locus YMR205C, strain PFK2, hits give low values 0.946 | locus YMR223W, strain ubp8, hits give low values 1 | locus YMR231W, strain pep5, hits give low values 0.946 | locus YMR263W, strain SAP30, hits give low values 0.996 | locus YMR307W, strain GAS1, hits give low values 0.92 | locus YNL067W, strain RPL9B, hits give low values 0.981 | locus YNL071W, strain lat1, hits give low values 0.949 | locus YNL153C, strain GIM3, hits give low values 0.988 | locus YNL183C, strain NPR1, hits give low values 0.99 | locus YNL209W, strain ssb2, hits give low values 0.996 | locus YNL233W, strain BNI4, hits give low values 0.991 | locus YNL248C, strain rpa49, hits give low values 0.963 | locus YNL250W, strain rad50, hits give low values 1.01 | locus YNL271C, strain bni1, hits give low values 0.989 | locus YNL298W, strain CLA4, hits give low values 1 | locus YNL307C, strain MCK1, hits give low values 1 | locus YNL322C, strain KRE1 (second series), hits give low values 0.979 | locus YNR049C, strain mso1, hits give low values 0.97 | locus YNR052C, strain pop2, hits give low values 0.996 | locus YOL012C, strain htz1 1.12 | locus YOL147C, strain pex11, hits give low values 0.988 | locus YOR001W, strain rrp6, hits give low values 0.956 | locus YOR061W, strain CKA2, hits give low values 0.995 | locus YOR069W, strain VPS5, hits give low values 1 | locus YOR070C, strain gyp1, hits give low values 1 | locus YOR080W, strain dia2, hits give low values 0.978 | locus YOR083W, strain WHI5, hits give low values 0.971 | locus YOR106W, strain vam3, hits give low values 0.963 | locus YOR136W, strain idh2, hits give low values 1 | locus YOR144C, strain elg1, hits give low values 0.996 | locus YOR184W, strain ser1, hits give low values 0.969 | locus YOR231W, strain MKK1, hits give low values 1.01 | locus YOR265W, strain rbl2, hits give low values 0.975 | locus YOR270C, strain vph1, hits give low values 0.88 | locus YOR290C, strain snf2, hits give low values 0.974 | locus YOR316C, strain cot1, hits give low values 1.01 | locus YPL051W, strain arl3, hits give low values 1 | locus YPL078C, strain atp4, hits give low values 0.972 | locus YPL106C, strain sse1, hits give low values 0.982 | locus YPL240C, strain hsp82, hits give low values 0.971 | locus YPL256C, strain CLN2, hits give low values 1.04 | locus YPR119W, strain clb2, hits give low values 0.995 | locus YPR141C, strain kar3, hits give low values 1.01 | locus YPR163C, strain tif3, hits give low values 1.01 | locus YPR167C, strain met16, hits give low values 0.994 | strain wtn01, hits give low values 1.01
